Source: PubChem
PNC inhibitor = inhibitors of perinucleolar compartment assembly; activity change (PNC), negative = inhibition, % at 10 µM; actives 3.1% (n = 140,000); PC3M PTB-GFP, PNC prevalence imaging, 16 h; hits give low values;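 active = readout at or below -70, meaning at least 70% loss of cells showing the perinucleolar compartment, a nuclear body marking cancer cells; inconclusive = readout between -30 and a set limit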;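 note: plate controls were DMSO wells for no effect and camptothecin positive control wells for full effect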
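Compounds are pinned in duplicate onto adhered PC3M cells stably expressing GFP-tagged PTB and incubated 16 h at 37 C. Cells are then fixed, nuclei stained with Hoechst, and PNC-positive cells counted.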
Tau FP inhib = blocks human tau fibril formation measured by polarization; P10636; K18 P301L tau heparin fibrillization, Alexa594 FP, 6 h; Potency, µM (titrated, usually from 57.7 µM), for the others: top-dose activity, negative = inhibition, usual class: inhibitors; actives 0.39% (n = 280,000); note: potency is the fitted concentration of half-maximal effect; nearly all actives have a fitted effect of over 55% in size
Target sequence (P10636 561-689 P618L limits assumed): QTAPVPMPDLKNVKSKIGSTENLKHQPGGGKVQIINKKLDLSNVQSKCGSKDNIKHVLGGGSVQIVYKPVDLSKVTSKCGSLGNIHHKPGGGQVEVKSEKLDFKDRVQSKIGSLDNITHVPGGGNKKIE
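Compound effects on tau fibrillization are measured by Alexa 594 fluorescence polarization (ex 555, em 632 nm). K18 P301L tau is used at 15 uM with 0.24 uM labeled tracer, and 20 uM heparin induces aggregation over 6 hr at 37 C.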
JMJD2E inh = inhibitors of human JMJD2E histone demethylase. JMJD2E catalytic domain, FDH-coupled NADH fluorescence (FDH is formaldehyde dehydrogenase). Potency, µM (highest dose often 57.1 µM), for the others: top-dose activity change, negative = inhibition, hits mostly inhibitors. actives 1.6% (n = 230,000); active = well fitted inhibition curve with a large enough effect, not every such curve was filed as active; inconclusive = small, poorly fitted or top-dose-only effect, or another doubt; inactive = no such curve, though single readings can be large or run the other way;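 note: potency is the fitted concentration of half-maximal effect; 0% = wells with enzyme and -100% = buffer wells without enzyme; nearly all actives have a fitted effect of over 50% in size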
NPSR antag = neuropeptide S receptor (human) antagonism, cAMP. Q6W5P4. CHO-NPSR cells, cAMP TR-FRET, antagonist mode. Potency, µM (highest dose often 38.3 µM), for the others: at the top dose activity change, negative = inhibition, usual class: inhibitors. actives 1% (n = 220,000). AID 1461; note: potency is the fitted concentration of half-maximal effect; nearly all actives have a fitted effect of over 50% in size
Target sequence (Q6W5P4 whole entry, looked up): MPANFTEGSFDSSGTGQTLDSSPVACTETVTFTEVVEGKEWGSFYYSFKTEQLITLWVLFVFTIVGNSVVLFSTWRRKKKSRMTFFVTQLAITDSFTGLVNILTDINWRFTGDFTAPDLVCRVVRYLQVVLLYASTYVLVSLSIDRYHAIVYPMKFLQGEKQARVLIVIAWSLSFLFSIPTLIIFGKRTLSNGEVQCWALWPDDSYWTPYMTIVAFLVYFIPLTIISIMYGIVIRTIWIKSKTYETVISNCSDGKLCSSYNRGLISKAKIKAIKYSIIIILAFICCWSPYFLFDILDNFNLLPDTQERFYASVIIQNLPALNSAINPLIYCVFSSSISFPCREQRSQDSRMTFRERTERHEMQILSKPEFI
Tau fluor counter = counter-screen for tau fibril formation inhibitors. tau K18 P301L Alexa594 fluorescence, heparin fibrillization. Potency, µM (top dose mostly 57.7 µM), inactives show at the highest dose activity change, negative = decrease. actives 0.93% (n = 280,000). AID 1463; note: potency is the fitted concentration of half-maximal effect; nearly all actives have a fitted effect of over 55% in size
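Human tau K18 P301L (15 uM unlabeled, 0.24 uM Alexa 594-labeled) in 100 mM sodium acetate pH 7 with 20 uM heparin, 6 hr at 37 C. ThT 30 uM added, 1 hr ambient; Alexa 594 FP and total fluorescence read at 555/632 nm.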
Tau ThT inhib = tau fibrillization inhibition (ThT binding); P10636; Potency, µM (titrated, usually from 57.4 µM), for inactives: top-dose activity, negative = inhibition, actives largely listed as inhibitors; recombinant tau K18 P301L (four-repeat tau fragment), heparin-induced fibrillization, ThT fluorescence; AID 1460; actives 2.1% (n = 270,000); note: potency is the fitted concentration of half-maximal effect; nearly all actives have a fitted effect of over 55% in size
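Recombinant human tau K18 fragment […] carrying P301L, 15 uM unlabeled plus 0.24 uM Alexa 594-labeled, was fibrillized with 20 uM heparin in 100 mM sodium acetate pH 7 for 6 hr at 37 C; 30 uM ThT fluorescence read after 1 hr.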
An asterisk follows results filed as active; ? = inconclusive; · = not tested or not shown; [ ] = remark or other dose. Shown are actives, neighbours in structure and some others; about 5.1% of the full set was active somewhere. Unless noted, calls come from the whole dose curve; as a rule, active = well fitted curve in the direction sought with a large enough effect; inconclusive = small, poorly fitted or top-dose-only effect, or another doubt; inactive = no such curve, though single readings can be large; an effect the other way counts as inactive or inconclusive. Unless noted, % is set by controls: 0 for no effect and ±100 for the full control effect.

SMILES	PNC inhibitor	Tau FP inhib	JMJD2E inh	NPSR antag	Tau fluor counter	Tau ThT inhib
CCOC(=O)c1ccccc1NC(=O)N1CCC(CN2CCOCC2)CC1	·	-3%	·	·	3%	5%
O=C(O)C(C(=O)/C=C/c1ccco1)=C1SCCS1	30	?	-23%	6%[46.1 µM]	-16%	16µM*
CNC(=O)c1c(NC(=O)c2ccc(S(=O)(=O)N3CCCCC3)cc2)sc2c1CCC2	·	5%	·	·	-22%	?
CC(C)(C)OC(=O)N1CCC(c2c(C(=O)N3CCN(c4ccccn4)CC3)cnn2-c2ccccc2Cl)CC1	·	-6%	·	·	-8%	-12%
CCOc1ccc(N(CC(=O)Nc2ccccc2C)S(=O)(=O)c2c(C)noc2C)cc1	-88*	-4%	1%	28%[46.1 µM]	-23%	-9%
CCCOc1ccc2c3c(c(=O)oc2c1OCCC)CCCC3	-111*	3%	?	-22%[46.1 µM]	-7%	-13%
CN(C)c1ccc(-n2cc3c(=O)n(C)c(=O)n(C)c3c2)cc1	-18	3%	?	-16%[46.1 µM]	-20%	2.8µM*
O=C(COc1ncnc2sccc12)Nc1ccc2c(c1)OCCO2	-112*	5%	-5%	2%[46.1 µM]	-2%	-11%
Cc1oc(-c2ccc(Cl)cc2)nc1CSc1nnc(C)n2c1cc1sccc12	·	-8%	·	·	-14%	-18%
Cc1ccc(C(=O)Nn2c(O)c(C=C3N=c4ccccc4=N3)sc2=S)cc1	?	-14%	-4%	?	?	?
COc1ccc(C)cc1NC(=O)Nc1cccc(-c2noc(C)n2)c1	·	-3%	·	·	?	?
CN(C)c1ccc(C=Nc2ccccc2)cc1	-12	1%	?	3%[46.1 µM]	-4%	4%
CCOC(=O)c1c(N)ssc1=S	?	11µM*	-12%	-11%[46.1 µM]	-27%	7.9µM*
CCOc1ccc(NC(=O)CC2Nc3cccc4cccc(c34)NC2=O)cc1 (stereo unspecified)	·	4%	·	·	16µM*[quencher]	14µM*
CC(=O)C1=C(C)OC2(O)c3ccccc3C(=O)C12O (stereo unspecified)	·	?	?	-33%	-13%	2.2µM*
COc1ccccc1Nc1cc(C)nc2nc(-c3ccccc3)nn12	·	-2%	·	·	-5%	-10%
Nc1ccccc1C(=O)/C=C\c1ccc2c(c1)OCO2	·	5%[11.6 µM]	·	·	?	1.3µM*
O=C(CN1c2ccccc2Sc2ccccc21)NNC(=O)Nc1cccc(Cl)c1	·	?	-7%	-54%	8.9µM*[quencher]	-4%
Cc1cc(C)cc(NC(=O)Cn2nnc(-c3ccccc3F)n2)c1	·	-23%	·	·	-16%	-11%
Cn1cccc1Cc1nnc(SCC(=O)N2CCCC2)n1CCc1ccccc1	-15	6%	-16%	?	-7%	-16%
CCOc1ccc(N=Nc2c(=O)[nH]n3c(=O)c4c([nH]c23)CCCC4)cc1	-28	-6%	?	-31%	?	1.8µM*
COc1cc2c(cc1OC)-c1cc3nc4ccccc4nc3n1C(C)(C)C2	·	?	4.5µM*	·	?	?
COc1cc(/C=N/n2c(-c3ccc4c(c3)NC(=O)CO4)csc2=Nc2cccc(C)c2)ccc1O	?	12%	5%	-10%	4%	5%
Cc1nnc(C)n1/N=C/c1ccc(O)cc1	-20	-8%	0%	-1%[46.1 µM]	-5%	-10%
CCOC(=O)c1cnc2c(OC)cccc2c1Nc1cccc(O)c1	·	-1%	·	·	-19%	-16%
SMILES	PNC inhibitor	Tau FP inhib	JMJD2E inh	NPSR antag	Tau fluor counter	Tau ThT inhib
CCOc1cccc(/C=C2\NC(=S)N(c3ccccc3)C2=O)c1O	·	5%	5%	35%	?	14µM*
NC(=O)CC[C@@H]1NC(=O)[C@H](Cc2ccccc2)NC(=O)[C@H](Cc2ccc(O)cc2)NC(=O)[C@@H](N)CSSC[C@@H](C(=O)N2CCC[C@H]2C(=O)N[C@@H](CCCN=C(N)N)C(=O)NCC(N)=O)NC(=O)[C@H](CC(N)=O)NC1=O	2	6%	7%	8%	-1%	-6%
COc1cc2c(cc1OC)C(c1cccnc1)CC(=O)N2 (stereo unspecified)	-82*	3%	-7%	29%	-2%	-2%
COc1ccccc1OCc1ccc(C(=O)N/N=C/c2ccco2)cc1	-114*	-1%	-9%	-10%	-9%	?
O=C(NCc1ccccn1)c1coc(=O)c(Br)c1	-87*	-7%	?	4%[46.1 µM]	-1%	-10%
Cc1ccccc1OCC(=O)Nc1ccc(C(=O)OCc2cc(=O)n3ccsc3n2)cc1	·	-12%	·	·	-4%	7%
CCN(CC)CCNC(=O)CCn1c(=O)c2cccn2c2cccnc21	·	4%	·	·	-1%	-1%
CSc1ccc(CCNC(=O)c2cc(C)nc3c2c(C)nn3-c2ccccc2)cc1	·	-15%	·	·	-20%	-2%
O=C(NCc1cccnc1)/C(=C\c1ccc(-c2cccc(Cl)c2)o1)S(=O)(=O)c1ccccc1	?	12%	-23%	?	10%	?
COc1ccc(CSCC(=O)N/N=C/c2ccccc2O)cc1	·	-9%	32µM*	-6%	-27%	-8%
O=C(c1csc2c1CCCC2)N1CCN(c2ccccc2)CC1	-80*	7%	-6%	?	-16%	-20%
Cc1cc(=O)[nH]c(SCCCOc2ccc(F)cc2)n1	24	-5%	2%	14%[46.1 µM]	-15%	-14%
COc1cc(/C=C2\SC(c3ccc(C)cc3)=NC2=O)cc(OC)c1O	?	?	?	2µM*	?	5µM*
O=C(Nn1c(O)c(C=C2N=c3ccccc3=N2)sc1=S)c1cccc(Cl)c1	?	?	-4%	-12%[46.1 µM]	13µM*[quencher]	?
Cc1ccc(S(=O)(=O)N2c3ccccc3OCC2C(C)(C)C)cc1 (stereo unspecified)	-100*	-6%	-4%	-20%[46.1 µM]	-8%	-6%
O=C(Nc1cc(Cl)cc(Cl)c1)c1ccc(F)c(S(=O)(=O)N2CCc3ccccc32)c1	·	?	·	·	?	16%
CCOC(=O)c1ccc(NC(=O)c2noc3c2CCCC3)cc1	·	-10%	·	·	-16%	?
CCOc1ccc(/C=N/Nc2cc(C)nc(N3CCOCC3)n2)cc1	·	?	-1%	-22%	-28%	?
COc1ccc(/C=N/NC(=O)c2cccc([N+](=O)[O-])c2)cc1OC(=O)c1ccccc1	2	-5%	-4%	-1%[46.1 µM]	11µM*[quencher]	-21%
CC1(OC(=O)C2CCCC2)C(=O)C=C2C=C(c3ccsc3)N(Cc3ccco3)C=C2C1=O (stereo unspecified)	·	-4%[11.6 µM]	?	-6%	-14%[11.6 µM]	?
O=C(c1cccc([N+](=O)[O-])c1)N1c2ncnn2C2(CCCCC2)[C@@H]2CCCC[C@@H]21	·	6%	·	·	-12%	1%
CCC(CC)C(=O)N1c2ccccc2C(C)(c2ccccc2)CC1(C)C (stereo unspecified)	·	2%	·	·	-6%	-11%
COc1cc(OC)c(OC)cc1CNCCCSc1nnnn1C	·	-6%	·	·	6%	12%
